# Assay outcomes as filed in PubChem BioAssay.
# Most compounds without a hit are left out; they make up all but 6.7% or so of the library.
# T cruzi growth – blocks T. cruzi growth in NIH3T3 culture. T. cruzi beta-gal in NIH3T3, GalScreen luminescence, 90 h. inhibition, % at 8.34 µM. 5.9% of 77,000 active;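 active means mean inhibition above about 93%, with at least 55% of replicates each passing it, limit read from the data, passing the limit was not always enough; inconclusive means only one of those two conditions holds; inactive means neither condition holds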
# Pf Dd2 growth – P. falciparum Dd2 growth inhibition; SYBR Green, 72 h; stronger effect = lower value; activity change, % at 10 µM; 2.3% of 94,000 active; AID 1159554; in the data active means activity change below about -80%; inconclusive means no clear call, values can overlap the other calls
# C diff HTS – C. difficile growth inhibition; 0.25% of 86,000 active; growth activity, negative = inhibition, % at 16 µg/mL (by protocol); Clostridium difficile clinical isolate growth, OD600, 24 h; stronger effect = lower value;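 active means mean growth activity at or below -80% and every replicate also at or below -80%; inconclusive means mean at or below -80% but some replicate above -80%; inactive means mean growth activity above -80%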
# A number is an active result; 0 = inactive; ? = inconclusive; - = no result given; ! = a repeat was not active.
SMILES,T cruzi growth,Pf Dd2 growth,C diff HTS
C[C@H]1CN([C@@H](C)CO)C(=O)c2cccc(NC(=O)c3ccc(-c4nccs4)cc3)c2O[C@@H]1CN(C)Cc1ccccc1,0,0,0
COc1ccc2c3c([nH]c2c1)[C@@H](CO)N(C(=O)Nc1ccc(F)cc1)CC31CCN(S(=O)(=O)c2ccccc2)CC1,-,-84,0
COC(=O)[C@H]1[C@H](CO)[C@H]2Cn3c(ccc(-c4ccccc4OC)c3=O)[C@H]2N1CC1CCOCC1,0,0,0
CCS(=O)(=O)N1CCCCN2[C@H](C1)[C@H](c1ccc(-c3ccccc3)cc1)[C@@H]2CO,0,0,0
C[C@H](CO)N1C[C@H](C)[C@H](CN(C)Cc2ccc(Oc3ccccc3)cc2)Oc2ccc(NS(=O)(=O)c3ccc(Cl)cc3)cc2CC1=O,0,-86.8,0
C[C@@H]1CN([C@H](C)CO)C(=O)c2cccc(NS(=O)(=O)c3ccc(F)cc3)c2O[C@@H]1CN(C)Cc1ccc(C(=O)Nc2ccccc2N)cc1,0,-86.4,0
C[C@H]1CN([C@@H](C)CO)C(=O)Cc2cc(NS(C)(=O)=O)ccc2O[C@H]1CN(C)C(=O)Nc1ccc2c(c1)OCO2,0,0,0
C[C@@H]1CCCCO[C@@H](CN(C)C)[C@@H](C)CN([C@@H](C)CO)C(=O)c2cc(NC(=O)C3CCCCC3)ccc2O1,0,0,0
CCC(=O)N1CC2(C1)CN(Cc1cccc(Cl)c1)[C@H](CO)c1[nH]c3cc(OC)ccc3c12,-,-89,0
Cc1ccc(S(=O)(=O)N2C[C@@H]3N[C@H](C2)C3c2ccc(/C=C/c3ccccc3)cc2)cc1 (stereo partly drawn),-,0,-95!
C[C@H](CO)N1C[C@H](C)[C@@H](CN(C)Cc2ccc(C(=O)Nc3ccccc3N)cc2)Oc2ccc(NC(=O)C3CC3)cc2CC1=O,0,0,0
Cc1ccc(S(=O)(=O)Nc2ccc3c(c2)C(=O)N([C@@H](C)CO)C[C@H](C)[C@@H](CN(C)S(=O)(=O)c2ccc(Cl)cc2)OCCCC[C@@H](C)O3)cc1,0,?,0
NC(=O)NCC#Cc1ccc2c(c1)[C@]1(C(=O)N2)[C@H](C(=O)O)[C@H]2C(=O)O[C@H](c3ccccc3)[C@H](c3ccccc3)N2[C@@H]1c1ccc(OCCO)cc1,-,-,0
CCCNC(=O)N[C@H]1C=C[C@H](CC(=O)NCCc2ccccc2)O[C@H]1CO,0,0,-
C[C@@H]1CN([C@H](C)CO)C(=O)c2cc(NC(=O)Nc3ccc4c(c3)OCO4)ccc2O[C@@H](C)CCCCO[C@@H]1CN(C)S(=O)(=O)c1cccs1,0,-91.7,0
Cc1ccc(S(=O)(=O)N2C[C@@H]3N[C@H](C2)C3c2ccc(-c3ccncc3)cc2)cc1 (stereo partly drawn),-,-81!,0
COc1ccc(NC(=O)N(C)C[C@@H]2OCCCC[C@H](C)Oc3ccc(NS(=O)(=O)c4ccccc4)cc3C(=O)N([C@@H](C)CO)C[C@@H]2C)cc1,0,0,0
C[C@H]1CN([C@@H](C)CO)C(=O)c2cccc(NC(=O)Nc3ccccc3)c2O[C@@H]1CN(C)Cc1ccc(-c2ccccc2)cc1,0,0,0
CCC(=O)Nc1ccc2c(c1)C(=O)N(C)[C@@H]1CC[C@H](CC(=O)NCCc3ccccc3)O[C@H]1CO2,0,0,0
COC(=O)C[C@H]1CC[C@@H]2[C@H](COC[C@H](O)CN2C(=O)Nc2cccc(F)c2)O1,0,0,0
COc1ccc(CN2CC3(CN(Cc4ccccc4OC)C3)c3c([nH]c4cc(OC)ccc34)[C@H]2CO)cc1,-,0,0
COCC(=O)N1CC2(C1)CN(Cc1cccc(Cl)c1)[C@@H](CO)c1[nH]c3cc(OC)ccc3c12,-,-92.5,0
COc1ccccc1-c1ccc2c(c1)O[C@H](CN(C)Cc1ccc3c(c1)OCO3)[C@@H](C)CN([C@H](C)CO)S2(=O)=O,-,-83.7,0
Cc1noc(C)c1NC(=O)Nc1ccc2c(c1)C(=O)N([C@@H](C)CO)C[C@H](C)[C@H](CN(C)S(=O)(=O)c1ccccc1)O2,0,0,0
C[C@@H]1CN([C@H](C)CO)C(=O)c2c(c3ccccc3n2C)-c2ccccc2CO[C@@H]1CN(C)Cc1ccc(Cl)c(Cl)c1,-,-85,0
SMILES,T cruzi growth,Pf Dd2 growth,C diff HTS
COc1ccccc1-c1ccc2c(c1)[C@H]1[C@H](CCN1C(=O)C1CCC1)[C@@H](CO)N2,-,0,0
CCCC#Cc1ccc2c(c1)O[C@@H](CN(C)C(=O)COC)[C@@H](C)CN([C@@H](C)CO)S2(=O)=O,0,0,0
C[C@@H]1CN([C@@H](C)CO)C(=O)c2cc(NC(=O)Cc3cn(C)c4ccccc34)ccc2O[C@@H]1CN(C)Cc1ccc(Cl)c(Cl)c1,0,0,-
COc1cc(CN2CC3(CN(S(=O)(=O)c4cccs4)C3)c3c(n(C)c4cc(OC)ccc34)[C@@H]2CO)cc(OC)c1,-,0,-87.4
O=C(C[C@@H]1C=C[C@@H](NC(=O)c2ccc(F)cc2)[C@H](CO)O1)NCc1ccncn1,0,0,0
CC(C)NC(=O)N(C)C[C@H]1OCCCC[C@H](C)Oc2ccc(NC(=O)Nc3ccc(C(F)(F)F)cc3)cc2C(=O)N([C@H](C)CO)C[C@H]1C,0,0,0
COc1ccc(-c2ccc([C@@H]3[C@@H](C#N)N(C(=O)C4CCOCC4)[C@H]3CO)cc2)cc1,0,0,0
CCC(=O)N1CC2(CCN(C(=O)Nc3ccc(F)cc3)CC2)c2c([nH]c3cc(OC)ccc23)[C@H]1CO,-,-84.3,0
CN1C(=O)c2cc(NC(=O)Cc3ccccc3)ccc2OC[C@@H]2O[C@@H](CC(=O)NC3CCC3)CC[C@@H]21,0,0,0
COc1ccc(NC(=O)N2CCCCN3[C@@H](CO)[C@@H](c4ccc(C5=CCCC5)cc4)[C@@H]3C2)cc1,0,0,0
CCN(C[C@H]1N[C@H](CO)[C@@H]1c1ccc(-c2ccccc2)cc1)C(=O)COC,0,0,0
C[C@H]1CN([C@@H](C)CO)C(=O)CCCn2cc(nn2)CO[C@@H]1CN(C)C(=O)Nc1ccc(N2CCCCC2)cc1,0,-89!,0
CCc1csc(N2[C@H](C#N)[C@H](c3ccc(-c4ccc(F)cc4)cc3)[C@H]2CO)n1,0,0,0
CO[C@@H]1CN(C)C(=O)c2ccc(NC(=O)c3ccc(F)cc3)cc2OC[C@@H](C)N(C(=O)c2ccc(F)cc2)C[C@@H]1C,0,-88,-
CC(C)NC(=O)Nc1ccc2c(c1)C(=O)N([C@@H](C)CO)C[C@@H](C)[C@@H](CN(C)C(=O)Nc1ccc(C(F)(F)F)cc1)OCCCC[C@@H](C)O2,0,0,0
COc1ccc(NC(=O)Nc2ccc3c(c2)CC(=O)N([C@@H](C)CO)C[C@@H](C)[C@@H](CN(C)CC2CCCCC2)O3)cc1,0,0,0
COc1ccccc1-c1ccc([C@@H]2[C@@H](C#N)N(C(=O)CN(C)C)[C@H]2CO)cc1,0,0,0
Cc1ccc(S(=O)(=O)N(C)C[C@H]2OCCCC[C@H](C)Oc3ccc(NC(=O)Nc4ccc5c(c4)OCO5)cc3C(=O)N([C@@H](C)CO)C[C@H]2C)cc1,0,-82,-
O=S(=O)(c1ccc(F)cc1)N1CCCCN2[C@H](CO)[C@H](c3ccc(C#CC4CCCC4)cc3)[C@H]2C1,0,0,0
COc1cccc(-c2ccc3c(c2)O[C@@H](CN(C)C(=O)C2CC2)[C@H](C)CN([C@H](C)CO)S3(=O)=O)c1,0,0,-
COc1ccccc1S(=O)(=O)N(C)C[C@@H]1OCc2ccccc2-c2c(n(C)c3ccccc23)C(=O)N([C@H](C)CO)C[C@H]1C,0,0,0
C[C@@H]1CN([C@@H](C)CO)C(=O)c2cccc(NS(C)(=O)=O)c2O[C@@H]1CN(C)C(=O)Nc1ccc2c(c1)OCO2,0,0,0
O=C(C[C@H]1CC[C@@H]2[C@H](COC[C@@H](O)CN2Cc2cccc(Cl)c2)O1)N1CCCCC1,0,0,0
